Several values for one entry are separate records, joined by “and”; a condition that tells them apart may be missing. Equal values may be shown once. Records with an inconclusive call do not appear. Activity calls are given as the source filed them.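 How the source made its calls, unless noted: active means normalized viability below 100% at a tested concentration; inactive means the rest.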
Assays:
[1] = EMT-state selective cytotoxicity in co-culture – imaging, PC-3E GFP, TEM4-18 mCherry, primary screen (AID 1345086;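 active means compounds killing one labelled cell type while sparing the other, by normalised counts and ratio limits, not self-fluorescent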;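 on all read-outs here: cells exposed to compound for 72 h before imaging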;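 on red/green cell ratio (normalised): normalised mesenchymal count divided by normalised epithelial count so high means epithelial killing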); settings: PC-3E GFP / TEM4-18 mCherry co-culture, imaging cell counts, at 1 µM; for red/green cell ratio (normalised): actives lie on both sides, counts scaled to control wells, 1 = unselective
[2] = viability loss in pontine glioma line – cell-based, SU-DIPG-XVII, MIPE5.0, CellTiter-Glo, qHTS, dose response (AID 1347060; cut-off not given, nearly all actives have AC50 up to about 26 µM); settings: CellTiter-Glo ATP luminescence
[3] = viability loss in pontine glioma line – cell-based, JHH-DIPG-1, MIPE4.0, CellTiter-Glo, qHTS, dose response (AID 1347062; cut-off not given, nearly all actives have AC50 up to about 27 µM;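 on AC50: cells exposed to compound for two days before readout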); settings: JHH-DIPG-1 viability, CellTiter-Glo ATP luminescence
[4] = viability loss in pontine glioma line – cell-based, SU-DIPG-IV, MIPE4.0, CellTiter-Glo, qHTS, dose response (AID 1347063; cut-off not given, nearly all actives have AC50 up to about 30 µM;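 further: compound exposure lasted 48 hours before the viability readout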); settings: CellTiter-Glo ATP luminescence
[5] = viability loss in pontine glioma line – cell-based, SU-DIPG-XIII, MIPE5.0, CellTiter-Glo, qHTS, dose response (AID 1347064; cut-off not given, nearly all actives have AC50 up to about 23 µM); settings: CellTiter-Glo ATP luminescence
[6] = viability loss in pontine glioma line – cell-based, SU-DIPG-XXV, MIPE5.0, CellTiter-Glo, qHTS, dose response (AID 1347065; cut-off not given, nearly all actives have AC50 up to about 26 µM;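 further: cells exposed to compound for 48 hours before ATP readout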); settings: CellTiter-Glo ATP luminescence
[7] = growth inhibition of DIPG cells – cell-based, MIPE4.0 library, CellTiter-Glo luminescence, qHTS (AID 1347066; cut-off not given, nearly all actives have AC50 up to about 30 µM;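 further: cells exposed to compound for 48 hours before readout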); settings: SU-DIPG-VI viability, CellTiter-Glo ATP luminescence
[8] = JHH-DIPG-1 glioma cell viability, MIPE5.0 library, CellTiter-Glo luminescence, qHTS (AID 1347067; cut-off not given, nearly all actives have AC50 up to about 26 µM;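 further: cells exposed to compound for 48 hours before readout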); settings: JHH-DIPG-1 glioma viability, CellTiter-Glo ATP luminescence
[9] = growth inhibition of DIPG cells – cell-based, MIPE5.0 library, qHTS (AID 1347068; cut-off not given, nearly all actives have IC50 up to about 30 µM); settings: SU-DIPG-XXV viability
[10] = viability loss with induced miR-34 in A549 – imaging, A549 dox-inducible miR-34, nuclei and caspase counts, primary screen (AID 1347080;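 active means compounds whose cell count with miR-34 switched on is under 0.7 times the count with it off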); settings: A549 miR-34 inducible, Hoechst nuclei count, 48 h
[11] = MELAS cybrid and Rieske KO viability enhancers – cell-based, MELAS cybrids, Rieske KO mouse fibroblasts, CellTiter-Glo, primary screen (AID 1508586;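 active means mean z-score across replicates of 1.96 or higher in either the MELAS or the Rieske mutant cell line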;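 further: z relative to plate mean and SD of compound and empty wells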); settings: low glucose
[12] = viability loss in pontine glioma line – cell-based, SU-DIPG-XIII, MIPE4.0, CellTiter-Glo, qHTS, dose response (AID 1347061; cut-off not given, nearly all actives have AC50 up to about 37 µM;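 further: cells exposed to compound for 48 hours before readout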); settings: CellTiter-Glo ATP luminescence
[13] = compounds altering HSF1 focus formation in cells – imaging, Selleck Cancer Library (AID 1347162; in the data active means plate-normalised HSF1 focus index below about 0.46); settings: human cells, HSF1 nuclear foci imaging, at 10 µM; SSMD: measured here: HSF1 foci SSMD mean; cell count: measured here: cell number; plate-normalised HSF1 focus index: stronger effect = lower value
[14] = drug combination growth inhibition, ovarian cancer – cell-based, oncology-focused library, rucaparib conditional, profiling panel (AID 1508598); settings: patient-derived ovarian cancer cells, CellTiter-Glo viability, 144 h, stronger effect = lower value
[15] = blockers of cellular phospholipid synthesis – cell-based, LOPAC library, screen 4, primary screen (AID 1347384; call rule not given here); settings: animal cells, phospholipid biosynthesis inhibition screen; at 10 µM
[16] = chitosan synthesis blockers in C. neoformans – flow cytometry, Cibacron Brilliant Red staining (AID 1347148; call rule not given here;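 further: compound exposure lasted three days at 37 degrees C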); settings: Cryptococcus neoformans chitosan, stronger effect = lower value; at 10 µM unless noted
[17] = measured here: epithelial PC-3E GFP cell survival
[18] = measured here: mesenchymal TEM4-18 mCherry cell survival
[19] = stronger effect = lower value, cell number ratio, induced over uninduced
[20] = measured here: relative caspase fold change +Dox/-Dox
[21] = measured here: total cells with miR-34 induction, stronger effect = lower value
[22] = measured here: total cells without miR-34 induction
[23] = MELAS cybrid survival, CellTiter-Glo 48 h, stronger effect = higher value
[24] = Rieske KO mouse fibroblast survival, CellTiter-Glo 72 h
[25] = at 0.000305 µM, OCI-C5x cells, with rucaparib 10 µM, 100% = cells with rucaparib alone
[26] = at 0.000305 µM, OCI-C5x cells, without rucaparib
[27] = at 0.000305 µM, OCI-P5x cells, with rucaparib 20 µM, 100% = cells with rucaparib alone
[28] = at 0.000305 µM, OCI-P5x cells, without rucaparib
[29] = at 0.00122 µM, OCI-C5x cells, with rucaparib 10 µM, 100% = cells with rucaparib alone
[30] = at 0.00122 µM, OCI-C5x cells, without rucaparib
[31] = at 0.00122 µM, OCI-P5x cells, with rucaparib 20 µM, 100% = cells with rucaparib alone
[32] = at 0.00122 µM, OCI-P5x cells, without rucaparib
[33] = at 0.00488 µM, OCI-C5x cells, with rucaparib 10 µM, 100% = cells with rucaparib alone
[34] = at 0.00488 µM, OCI-C5x cells, without rucaparib
[35] = at 0.00488 µM, OCI-P5x cells, with rucaparib 20 µM, 100% = cells with rucaparib alone
[36] = at 0.00488 µM, OCI-P5x cells, without rucaparib
[37] = at 0.0195 µM, OCI-C5x cells, with rucaparib 10 µM, 100% = cells with rucaparib alone
[38] = at 0.0195 µM, OCI-C5x cells, without rucaparib
[39] = at 0.0195 µM, OCI-P5x cells, with rucaparib 20 µM, 100% = cells with rucaparib alone
[40] = at 0.0195 µM, OCI-P5x cells, without rucaparib
[41] = at 0.0781 µM, OCI-C5x cells, with rucaparib 10 µM, 100% = cells with rucaparib alone
[42] = at 0.0781 µM, OCI-C5x cells, without rucaparib
[43] = at 0.0781 µM, OCI-P5x cells, with rucaparib 20 µM, 100% = cells with rucaparib alone
[44] = at 0.0781 µM, OCI-P5x cells, without rucaparib
[45] = at 0.313 µM, OCI-C5x cells, with rucaparib 10 µM, 100% = cells with rucaparib alone
[46] = at 0.313 µM, OCI-C5x cells, without rucaparib
[47] = at 0.313 µM, OCI-P5x cells, with rucaparib 20 µM, 100% = cells with rucaparib alone
[48] = at 0.313 µM, OCI-P5x cells, without rucaparib
[49] = at 1.25 µM, OCI-C5x cells, with rucaparib 10 µM, 100% = cells with rucaparib alone
[50] = at 1.25 µM, OCI-C5x cells, without rucaparib
[51] = at 1.25 µM, OCI-P5x cells, with rucaparib 20 µM, 100% = cells with rucaparib alone
[52] = at 1.25 µM, OCI-P5x cells, without rucaparib
[53] = at 5 µM, OCI-C5x cells, with rucaparib 10 µM, 100% = cells with rucaparib alone
[54] = at 5 µM, OCI-C5x cells, without rucaparib
[55] = at 5 µM, OCI-P5x cells, with rucaparib 20 µM, 100% = cells with rucaparib alone
[56] = at 5 µM, OCI-P5x cells, without rucaparib

COc1ccnc(CS(=O)c2nc3ccc(OC(F)F)cc3[nH]2)c1OC (stereo not given)
1.3: normalised cell number [1, 17]
-0.32: z-score [11, 24]
12000 and 8980: cell count [10, 21]
1.4: normalised cell number [1, 18]
4.32 and 0.927: fold change [10, 20]
12600 and 10700: cell count [10, 22]
inactive: red/green cell ratio (normalised) [1] 1.07 | outcome [2] | outcome [3] | outcome [4] | outcome [5] | outcome [6] | outcome [7] | outcome [8] | outcome [9] | fold change [10, 19] 0.948 and 0.839 | z-score [11, 23] 0.74

O=NN(CCCl)C(=O)NC1CCCCC1
0.27: SSMD [13]
active: viability [14, 27] 87.5% | viability [14, 31] 100% | viability [14, 35] 94.7% | viability [14, 39] 97.1% | viability [14, 43] 97.7% | viability [14, 51] 90.9% | viability [14, 55] 97.4%
1.15: normalised cell number [1, 18]
1.04: normalised cell number [1, 17]
inactive: red/green cell ratio (normalised) [1] 1.11 | outcome [2] | outcome [12] | outcome [3] | outcome [5] | outcome [6] | outcome [7] | outcome [9] | fold change [10, 19] 0.819 and 0.861 | plate-normalised HSF1 focus index [13] 1.01 | z-score [11, 23] -0.38 and -0.0882 | viability [14, 25] 106% | viability [14, 26] 116% | viability [14, 28] 105% | viability [14, 29] 106% | viability [14, 30] 123% | viability [14, 32] 107% | viability [14, 33] 107% | viability [14, 34] 120% | viability [14, 36] 109% | viability [14, 37] 121% | viability [14, 38] 122% | viability [14, 40] 116% | viability [14, 41] 107% | viability [14, 42] 121% | viability [14, 44] 112% | viability [14, 45] 113% | viability [14, 46] 119% | viability [14, 47] 103% | viability [14, 48] 119% | viability [14, 49] 115% | viability [14, 50] 125% | viability [14, 52] 108% | viability [14, 53] 118% | viability [14, 54] 124% | viability [14, 56] 125%
1.64 and 1.87: fold change [10, 20]
7170 and 7550: cell count [10, 21]
6620: cell count [13]
8750 and 8760: cell count [10, 22]
0.628 and -0.815: z-score [11, 24]

NC(=O)NO
0.485: z-score [11, 24]
inactive: red/green cell ratio (normalised) [1] 1.09 | outcome [2] | outcome [5] | outcome [6] | outcome [7] | outcome [8] | outcome [9] | fold change [10, 19] 0.975 and 0.894 and 0.861 | outcome [15] | z-score [11, 23] -0.326 | viability [14, 25] 105% | viability [14, 26] 113% | viability [14, 29] 111% | viability [14, 30] 112% | viability [14, 32] 102% | viability [14, 33] 105% | viability [14, 34] 104% | viability [14, 35] 101% | viability [14, 36] 109% | viability [14, 37] 104% | viability [14, 38] 115% | viability [14, 39] 106% | viability [14, 40] 109% | viability [14, 41] 116% | viability [14, 42] 106% | viability [14, 43] 106% | viability [14, 44] 116% | viability [14, 45] 109% | viability [14, 46] 114% | viability [14, 47] 103% | viability [14, 48] 110% | viability [14, 49] 102% | viability [14, 50] 116% | viability [14, 52] 110% | viability [14, 53] 105% | viability [14, 54] 114% | viability [14, 55] 109% | viability [14, 56] 111%
1.01: normalised cell number [1, 17]
active: AC50 [3] 526 nM | AC50 [4] 1870 nM | viability [14, 27] 95.9% | viability [14, 28] 97.6% | viability [14, 31] 98.6% | viability [14, 51] 96.8%
10300 and 8660 and 7880: cell count [10, 21]
1.1: normalised cell number [1, 18]
1.12 and 0.968 and 1.05: fold change [10, 20]
10600 and 9680 and 9160: cell count [10, 22]

NC(=O)c1ncn([C@@H]2O[C@H](CO)[C@@H](O)[C@H]2O)n1
1.31: normalised cell number [1, 17]
-1.02 and -1.08: z-score [11, 24]
inactive: red/green cell ratio (normalised) [1] 0.68 | outcome [2] | outcome [12] | outcome [3] | outcome [5] | outcome [6] | outcome [7] | outcome [8] | outcome [9] | outcome [15] | z-score [11, 23] -1.67 and -1.08
0.89: normalised cell number [1, 18]

NCC1CCC(C(=O)O)CC1 (stereo not given)
1.27: normalised cell number [1, 18]
9660 and 13500: cell count [10, 22]
-0.313: z-score [11, 24]
1.25 and 2.45: fold change [10, 20]
8960 and 11200: cell count [10, 21]
inactive: red/green cell ratio (normalised) [1] 1.26 | outcome [2] | outcome [12] | outcome [3] | outcome [4] | outcome [6] | outcome [7] | outcome [8] | outcome [9] | fold change [10, 19] 0.928 and 0.834 | z-score [11, 23] -0.244
1: normalised cell number [1, 17]

Cc1ccc(S(=O)(=O)NC(=O)NN2CC3CCCC3C2)cc1 (stereo not given)
8400 and 8080 and 10300: cell count [10, 21]
1.15: normalised cell number [1, 17]
0.96: normalised cell number [1, 18]
9450 and 9180 and 11600: cell count [10, 22]
inactive: red/green cell ratio (normalised) [1] 0.84 | outcome [2] | outcome [12] | outcome [5] | outcome [6] | outcome [8] | outcome [9] | fold change [10, 19] 0.889 and 0.88 | z-score [11, 23] -0.361 and -0.892 and 0.121
active: AC50 [3] 20900 nM
0.53 and -0.111 and 0.139: z-score [11, 24]
1.81 and 0.848 and 0.946: fold change [10, 20]

CCOC(=O)C(C)(C)Oc1ccc(Cl)cc1
inactive: red/green cell ratio (normalised) [1] 0.94 | outcome [2] | outcome [12] | outcome [3] | outcome [5] | outcome [6] | outcome [7] | outcome [8] | outcome [9] | fold fluorescence [16] 5.04 | outcome [15] | z-score [11, 23] 0.307 and -1.09
-0.506 and -1.36: z-score [11, 24]
1.2: normalised cell number [1, 18]
1.28: normalised cell number [1, 17]

Source: PubChem BioAssay
